TRPML1 ag: activates the human TRPML1 channel. activation, % (test concentration not listed). TRPML1-expressing cells, Ca2+ dye fluorescence, FDSS. Q9GZU1. 410,000 tested, 0.12% active; in the data active = activation above about 50%; inconclusive = mostly about 30% to 49%
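Agonist activity was taken from a 110 s kinetic Ca2+ dye read on the FDSS after pinning compounds onto TRPML1-DL cells. The cells were seeded at 1,500/well with Tet inducer, incubated about 16 h, then dye-loaded at room temperature.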
TRHR agonist-1: TRH receptor (human) agonism; TRHR cells, calcium flux fluo-8, FDSS agonist mode; P34981; 360,000 tested, 0.18% active; activation, % at 2 µM; in the data active = activation above about 30%
Target sequence (P34981 whole entry, looked up): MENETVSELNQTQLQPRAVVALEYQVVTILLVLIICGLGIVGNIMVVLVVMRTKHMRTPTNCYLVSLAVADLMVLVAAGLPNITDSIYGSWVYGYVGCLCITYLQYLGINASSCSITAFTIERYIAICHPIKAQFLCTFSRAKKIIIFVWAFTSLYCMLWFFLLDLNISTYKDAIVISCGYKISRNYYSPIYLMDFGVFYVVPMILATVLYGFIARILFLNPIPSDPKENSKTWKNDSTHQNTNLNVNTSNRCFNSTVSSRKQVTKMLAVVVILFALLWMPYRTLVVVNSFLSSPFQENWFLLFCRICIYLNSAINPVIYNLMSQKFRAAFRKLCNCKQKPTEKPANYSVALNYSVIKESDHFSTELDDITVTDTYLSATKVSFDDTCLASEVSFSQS
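Fluo-8-loaded TRHR cells; 10 s baseline, compound added, kinetic Ca2+ fluorescence read 1/s, agonist mode.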
TRPML1 blocker: human mucolipin-1 channel inhibition; Q9GZU1; TRPML1-inducible cells, Ca2+ dye fluorescence, FDSS; hits give low values; inhibition of EC80 agonist-evoked calcium signal; activity change, negative = inhibition, % (concentration not given with the values); 390,000 tested, 0.02% active; in the data active = activity change below about -50%; inconclusive = between about -30% and that limit;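 note: stimulus is agonist 54-4 at its EC80 concentration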
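TRPML1-DL cells, Tet-induced overnight (~16 h, 37 °C) at 1,500 cells/well, were loaded with Ca8 no-wash dye plus quencher for 45-90 min at room temperature. Compounds were pinned during FDSS kinetic reading; agonist 54-4 at EC80 (4 uM final) then added.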
TRPV1 PAM: human TRPV1 potentiation. Q8NER1. TRPV1-expressing cells, Fluo-8 calcium influx, capsaicin EC20 potentiation. potentiation, % at 8.33 µM. 320,000 tested, 0.02% active. AID 540277; in the data active = potentiation above about 80%; inconclusive = between about 30% and that limit
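Fluo-8 calcium influx in TRPV1-expressing cells, kinetic read (ex 480/em 520 nm). Compound added and read 3 min for agonist activity, followed by capsaicin at EC20 final and 2 min further read for enhancement.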
TRPV1 ag: agonists of human vanilloid receptor 1 (TRPV1); 320,000 tested, 0.19% active; TRPV1-expressing cells, Fluo-8 calcium influx, agonist mode; AID 540275; Q8NER1; activation, % at 8.33 µM; in the data active = activation above about 80%; inconclusive = between about 30% and that limit
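Fluo-8 calcium influx in TRPV1-expressing cells, kinetic read (ex 480/em 520 nm). Compound added and read 3 min for agonist activity, followed by capsaicin at EC20 final and 2 min further read for enhancement.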
TRHR enhancer-1: TRH receptor (human) allosteric enhancement. P34981. TRHR cells, fluo-8 calcium fluorescence, EC20 TRH enhancement. enhancement, % at 2 µM. 360,000 tested, 0.66% active. AID 493056; in the data active = enhancement above about 30%
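TRHR-expressing cells loaded with fluo-8 calcium dye were read kinetically (ex 480/em 530) during compound addition, then stimulated with an EC20 of TRH (10 nM final). Enhancement of the Gq-mediated intracellular calcium response was scored.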
TRHR enhancer-2: human TRH receptor allosteric enhancement confirmation. shares compounds with TRHR enhancer-1. TRH receptor cell assay, enhancer confirmation qHTS. activity change, negative = inhibition, % at 46.1 µM. 970 tested, under 10 active;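 note: compound effect scored on response to added TRH at EC20 of 10 nM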
TRHR agonist-2: confirmation of human TRH receptor agonists; Potency, µM (series often up to 46.1 µM), actives largely listed as activators; shares compounds with TRHR enhancer-1; AID 493078; TRHR-expressing cells, agonist activation read-out; 970 tested, 8% active; note: nearly all actives have a fitted effect of over 75% in size
A number is an active result; – = inactive; ? = inconclusive; · = no result given; ! = repeats disagree. An excerpt weighted towards active compounds, which were near 0.96% of everything screened. Unless noted, calls come from the whole dose curve; as a rule, active = well fitted curve in the direction sought with a large enough effect; inconclusive = small, poorly fitted or top-dose-only effect, or another doubt; inactive = no such curve, though single readings can be large; an effect the other way counts as inactive or inconclusive.

SMILES	TRPML1 ag	TRHR agonist-1	TRPML1 blocker	TRPV1 PAM	TRPV1 ag	TRHR enhancer-1	TRHR enhancer-2	TRHR agonist-2
Cn1nnnc1SCc1cccc(CSc2nnnn2C)n1	–	–	–	–	–	–	·	·
COc1cc(/C=C2\SC(=N)N(c3ccc4c(c3)OCO4)C2=O)cc(OC)c1O	–	45	–	–	–	–	–	?
COc1ccc(NC(=O)CSc2ccc3c4c(cccc24)C(=O)c2ccccc2-3)cc1	–	·	–	·	·	·	·	·
Cc1cccc(C)c1NC(=O)COC(=O)c1c2c(nc3ccccc13)/C(=C\c1ccc3c(c1)OCO3)CCC2	–	–	–	–	?	–	·	·
CCOC(=O)C1(Cc2ccc(Cl)cc2)CCN(C(=O)C2CCCO2)CC1 (stereo not given)	–	–	–	–	–	–	·	·
O=C(Nc1ccccc1)C(=O)c1c[nH]c2ccccc12	–	–	–	–	–	50	–	–
O=C(C1CC(=O)N(c2ccc3c(c2)OCCO3)C1)N1CCN(Cc2ccccc2F)CC1 (stereo not given)	–	–	–	–	–	48	–	–
COc1ccc(OC)c(CCNC(=O)CCCc2nnc3n(C)c(=O)c4sccc4n23)c1	–	–	–	–	–	56!	–	–
CCn1cc(Cl)c(C(=O)Nc2cccc(C(F)(F)F)c2)n1	–	–	–	–	–	–	·	·
CCOC(=O)c1cc(C)sc1NC(=O)CSC1=NCCS1	–	–	–	–	–	56	–	–
CS(=O)(=O)c1ccccc1NC(=O)COc1ccccc1C(=O)Nc1ccccc1	–	·	·	·	·	·	·	·
COc1ccc(C(=O)NNC(=O)c2cccc(F)c2)cc1	–	–	–	–	?	45	–	–
COc1ccc(NC(=O)c2ccc(-c3nn(C)c(=O)c4ccccc34)cc2)cc1	–	–	–	–	–	44	–	–
O=[N+]([O-])c1cccc(-c2nn(-c3ccccc3)cc2CO)c1	–	–	–	–	–	–	·	·
Cc1ccc(S(=O)(=O)N2CCN(c3nc(-c4ccc(F)cc4)nc4cc(Cl)ccc34)CC2)cc1	–	–	–	·	·	–	·	·
N#Cc1ccc(S(=O)(=O)N2CCN(c3nc(-c4cccs4)nc4ccccc34)CC2)cc1	–	·	·	·	·	·	·	·
COC(=O)c1cc2n(n1)CCN(Cc1ccc(C)cc1)C2=O	–	–	–	–	–	–	·	·
CCOC(=O)c1sc(N2C(=O)c3oc4ccc(F)cc4c(=O)c3C2c2ccc(C)cc2)nc1C (stereo not given)	–	·	·	·	·	·	·	·
Nc1[nH]c2cc([N+](=O)[O-])ccc2c1-c1ccccn1	–	31	–	–	–	–	–	?
O=C(NCc1cn(-c2ccccc2)nc1-c1ccccc1)c1ccc([N+](=O)[O-])cc1	–	–	–	–	?	44	–	–
COc1ccc(CNc2ncc(-c3ccc(F)cc3)n2C)cc1OC	–	–	–	–	–	–	·	·
COc1ccc2nc(NC(=O)C3CC(=O)N(c4ccc5c(c4)OCCO5)C3)sc2c1 (stereo not given)	–	–	–	–	?	49	?	–
COc1ccc(NC(=O)c2ccc3ccccc3c2)cc1	–	–	–	–	?	54	–	–
C(=C\c1nc2ccccc2s1)/c1ccc2c(c1)OCO2	–	·	·	·	·	·	·	·
COc1cccc(NC(=O)c2cccc(N3C(=O)C4CCC(C)CC4C3=O)c2)c1 (stereo not given)	–	–	–	–	?	–	·	·
SMILES	TRPML1 ag	TRHR agonist-1	TRPML1 blocker	TRPV1 PAM	TRPV1 ag	TRHR enhancer-1	TRHR enhancer-2	TRHR agonist-2
COc1ccc(NC(=O)COc2ccc3c(c2)CCC3)cc1	–	–	–	–	?	42	–	–
COc1cc(C(=O)Nc2cccc(-c3cn4cccnc4n3)c2)cc(OC)c1OC	–	–	–	–	–	63	–	–
CCCCCn1c(CN2CC(C)OC(C)C2)nc2c1c(=O)n(C)c(=O)n2C (stereo not given)	–	–	–	–	–	42	–	–
COc1cccc(CCn2c(N)cc(=O)[nH]c2=S)c1OC	–	·	·	·	·	·	·	·
CCOC(=O)c1[nH]c2ccc(F)cc2c1NC(=O)CN1CCc2cc(OC)c(OC)cc2C1	·	–	·	–	–	43	–	–
N#CN1CCC(N[S+](=O)([O-])c2cccc(F)c2)CC1	·	–	·	·	·	–	·	·
Cc1ccc(C)c(N2CCN(CCCNC(=O)c3cnn(-c4ccc(F)cc4)c3C3CCN(C(=O)OC(C)(C)C)CC3)CC2)c1	–	–	–	·	·	–	·	·
COc1cc(CNc2ncc(-c3ccc(Br)cc3)n2C)cc(OC)c1O	–	–	–	–	–	41	–	–
Cn1nnnc1SCc1c(F)cccc1F	–	–	–	–	–	42	?	–
CCCS(=O)(=O)N1CCN(S(=O)(=O)c2ccccc2[N+](=O)[O-])CC1	–	–	–	–	–	–	·	·
CCOCCCNC(=O)c1c(NC(=O)c2nc(SCC)ncc2Cl)sc2c1CCCC2	–	·	·	·	·	·	·	·
COc1ccc(CNCc2cccc3ccccc23)cc1	–	–	–	–	–	52	?	?
COc1ccc(C(=O)N(Cc2ccco2)Cc2cccs2)cc1	–	–	–	–	–	–	·	·
C/C(=N\NC(=O)CSc1nnc(C)s1)c1ccc(Cl)cc1	–	–	–	–	–	43	–	–
CCN1C(=S)SC(=O)C1=C1C=C(C)OC(C)=C1	–	–	–	·	·	–	·	·
O=P1(c2ccccc2)C=Cn2c1cc1c2CCCC1 (stereo not given)	–	–	–	–	–	60	–	–
C=CCOc1ccc(C2C(C(=O)c3ccco3)=C(O)C(=O)N2c2nnc(C)s2)cc1 (stereo not given)	–	40	–	–	–	–	–	–
COc1ccc(NC(=O)c2ccc3nc(C)sc3c2)cc1	–	–	–	–	–	57	–	–
CCc1ccccc1NC(=O)NC1CCCCC1	–	–	–	–	–	48	–	–
N#Cc1c(Cl)cccc1Oc1ccc([S+](=O)([O-])N2CCN([S+](=O)([O-])c3c(F)cccc3F)CC2)cc1	·	–	·	·	·	–	·	·
O=C1[C@H](Cc2ccccc2)NC/C=C\C[C@H](c2ccco2)N1Cc1ccccc1	–	·	·	·	·	·	·	·
COc1cc2nc(Cl)nc(NC(C)C)c2cc1OC	–	·	·	·	·	·	·	·
Cn1c(O)c(N=NC(=N)N)c2ccccc21	·	–	·	·	·	66	–	–
C1CCN(c2nc3nonc3nc2N2CCCCC2)CC1	–	–	–	–	–	–	·	·
Cc1ccc(-c2nc3ccccn3c2NCc2ccc3c(c2)OCO3)cc1	–	–	–	–	–	–	·	·

Bioassay records from PubChem BioAssay.
